A short description of test [1]: qHTS assay to identify small molecule antagonists of the estrogen related receptor (ERR) signaling pathway from Tox21 library - cell viability counter screen (AID 1224834). Note: nearly all actives have a fitted effect of over 30% in size. Note: potency is the fitted concentration of half-maximal effect. The method in brief:
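ERR reporter cells were plated 6 h before compound addition, then exposed to test compounds in DMSO for 17.5 h at 37 C. Viability was read as CellTiter-Fluor fluorescence after a 30-minute incubation at 37 C.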
(In qHTS, concentration-response curves come from the screen itself.)

The target of test [2] is Luciferin 4-monooxygenase (Photinus pyralis) (UniProt P08659). Briefly: qHTS assay to identify small molecule inhibitors of firefly luciferase (AID 1224835). Note: nearly all actives have a fitted effect of over 25% in size. Note: potency is the fitted concentration of half-maximal effect. The method in brief: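 Inhibition of purified Photinus luciferase is measured by luminescence. Substrate levels (D-luciferin, ATP) sit at their KM values. Each compound is tested in a concentration series.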
Chain of Luciferin 4-monooxygenase (Photinus pyralis) (P08659 whole entry, looked up): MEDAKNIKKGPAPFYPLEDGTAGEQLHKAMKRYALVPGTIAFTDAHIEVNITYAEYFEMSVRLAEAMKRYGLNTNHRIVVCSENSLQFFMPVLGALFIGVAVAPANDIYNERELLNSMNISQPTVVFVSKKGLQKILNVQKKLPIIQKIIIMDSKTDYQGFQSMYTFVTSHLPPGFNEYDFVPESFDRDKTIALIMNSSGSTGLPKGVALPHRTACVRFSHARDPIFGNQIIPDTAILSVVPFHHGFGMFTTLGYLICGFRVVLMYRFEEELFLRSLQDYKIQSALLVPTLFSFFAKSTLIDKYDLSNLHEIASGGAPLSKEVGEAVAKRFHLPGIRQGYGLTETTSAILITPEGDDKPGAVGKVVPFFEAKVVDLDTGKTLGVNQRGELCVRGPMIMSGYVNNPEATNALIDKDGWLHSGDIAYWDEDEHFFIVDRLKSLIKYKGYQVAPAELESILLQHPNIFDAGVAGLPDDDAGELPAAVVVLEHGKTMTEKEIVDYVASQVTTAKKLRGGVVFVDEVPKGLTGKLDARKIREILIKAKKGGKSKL
Test [3] in a line: qHTS assay to identify small molecule agonists of the constitutive androstane receptor (CAR) signaling pathway - cell viability counter screen (AID 1224836). Note: nearly all actives have a fitted effect of over 45% in size. Note: potency is the fitted concentration of half-maximal effect. The method in brief:
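23 h treatment, 37 C, 5% CO2. Cell line: HepG2 stably expressing hCAR with a CYP2B6-2.2kb construct. Co-treatment: PK11195, 0.75 uM final. Read-out: CellTiter-Fluor fluorescence intensity.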

A short description of test [4]: qHTS assay to identify small molecule antagonists of the constitutive androstane receptor (CAR) signaling pathway - cell viability counter screen (AID 1224837). Note: nearly all actives have a fitted effect of over 45% in size. Note: potency is the fitted concentration of half-maximal effect. The method in brief: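 HepG2 cells stably expressing hCAR and a CYP2B6-2.2kb reporter were plated and pre-incubated 4 hr at 37 C/5% CO2, then given compounds at 15 concentrations plus 50 nM CITCO (final). After 23 hr, viability was read by CellTiter-Fluor fluorescence.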

The target in test [5] is Nuclear receptor subfamily 1 group I member 3 (Homo sapiens) (UniProt Q14994). Briefly: qHTS assay to identify small molecule antagonists of the constitutive androstane receptor (CAR) signaling pathway (AID 1224838). Note: nearly all actives have a fitted effect of over 40% in size. Note: potency is the fitted concentration of half-maximal effect. The method in brief:
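HepG2 cells stably co-transfected with hCAR and a CYP2B6-2.2kb luciferase reporter were seeded 4 h before compound addition at 15 concentrations. Cells were stimulated with 50 nM CITCO (final) for 24 h at 37 C; luciferase luminescence was then read.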

The target is the same in test [6]. Briefly: qHTS assay to identify small molecule agonists of the constitutive androstane receptor (CAR) signaling pathway (AID 1224839). Note: nearly all actives have a fitted effect of over 15% in size. Note: potency is the fitted concentration of half-maximal effect. The method in brief: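 Compounds tested at 15 concentrations on HepG2 cells stably harbouring hCAR and CYP2B6-2.2kb reporter constructs, co-treated with PK11195 (0.75 uM final), 24 h at 37 C; luminescent reporter signal quantified.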

Test [7] is described as follows: qHTS assay to identify small molecule antagonists of the estrogen related receptor signaling pathway with the pleiotropic PPARgamma coactivator (PGC) from Tox21 10K library - cell viability counter screen (AID 1224840; active = well fitted cell-killing curve with a large enough effect in the repeat runs, not every such curve was filed as active; note: nearly all actives have a fitted effect of over 40% in size; note: potency is the fitted concentration of half-maximal effect). The method in brief: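 PGC/ERR cells were seeded at 2,000 cells/well and left 6 hours at 37 C/5% CO2 before pin-tool addition of compounds in DMSO. After 17.5 hours at 37 C, CellTiter-Fluor was added and fluorescence read 30 minutes later.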

Test [8] can be described thus: qHTS assay to identify small molecule antagonists of the estrogen related receptor signaling pathway with the pleiotropic PPARgamma coactivator (PGC) from Tox21 10K library (AID 1224841; call rule not given here; note: actives are mostly falling curves and most rising ones were filed inactive; nearly all actives have a fitted effect of over 50% in size; note: potency is the fitted concentration of half-maximal effect). The method in brief: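 PGC/ERR reporter cells were seeded at 2,000 cells/well and held 6 hours at 37 C/5% CO2 before pin-tool addition of compounds in DMSO. After 18 hours at 37 C, One-Glo was added and luminescence read after 30 minutes at room temperature.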

Test [9] can be described thus: qHTS assay to identify small molecule agonists of the estrogen related receptor signaling pathway with the pleiotropic PPARgamma coactivator (PGC) from Tox21 10K library (AID 1224842). Note: nearly all actives have a fitted effect of over 15% in size. The method in brief: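 Luminescence from One-Glo (30 min, room temperature) measured after PGC/ERR cells had 18 h at 37 C with pinned compound (23 nL in DMSO). Cells had been seeded at 2,000 per well and pre-incubated 6 h.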

SMILES strings stand for the structures. Several values for one entry are separate records, joined by “and”; a condition that tells them apart may be missing. Identical values can stand only once. Records with an inconclusive call do not appear. Activity calls are given as the source filed them. Unless noted, calls come from the whole dose curve; as a rule, active = well fitted curve in the direction sought with a large enough effect in the repeat runs; inconclusive = weak or mixed curves; inactive = no such curve, though single readings can be large; an effect the other way counts as inactive or inconclusive.

Chain of Nuclear receptor subfamily 1 group I member 3 (Homo sapiens) (Q14994 whole entry, looked up): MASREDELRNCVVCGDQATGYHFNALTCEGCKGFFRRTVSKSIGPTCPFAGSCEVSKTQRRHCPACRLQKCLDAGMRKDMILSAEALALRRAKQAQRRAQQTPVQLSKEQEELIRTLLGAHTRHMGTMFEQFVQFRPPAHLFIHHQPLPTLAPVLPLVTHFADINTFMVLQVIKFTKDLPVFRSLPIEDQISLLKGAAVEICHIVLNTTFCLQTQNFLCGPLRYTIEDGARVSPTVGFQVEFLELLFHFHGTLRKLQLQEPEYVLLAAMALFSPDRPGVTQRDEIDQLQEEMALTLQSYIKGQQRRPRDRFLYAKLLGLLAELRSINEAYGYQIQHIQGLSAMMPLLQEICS

For the molecule `Nc1c(N=Nc2ccc(-c3ccc(N=Nc4cc(S(=O)(=O)O)c5ccccc5c4N)cc3)cc2)cc(S(=O)(=O)O)c2ccccc12`, the Potency in test [1] was 21.7 µM (active); in test [2], 39.9 µM (active); in test [3], 27.3 µM (active); in test [4] it was 24.3 µM (active); in test [5] it was 27.3 µM (active); in test [7] it was 21.7 µM (active). Moreover, the Potency in test [8] was 21.7 µM (active). The Potency result in test [6] and in test [9] was “inactive” throughout.
Turning to `F[B-](F)(F)F`, the Potency result in [1], in test [2], in test [3], in [4] and in test [7] was “inactive” throughout.
Take `CN[C@H]1CC[C@@H](c2ccc(Cl)c(Cl)c2)c2ccccc21`: the Potency was 29.8 µM (active) in test [1] and 26.6 µM (active) in [7]. In addition, the Potency entry in test [2], in [3], in test [4], in test [5], in [6] and in test [8] was “inactive” in each case.
For `CCCCCCc1ccc(O)cc1O`, the Potency in test [1] is 61.3 µM (active). Also, the Potency result in test [2], in [3], in [4], in test [5], in test [6] and in test [7] was “inactive” in each case. For the same molecule, the Potency entry in test [8] and in test [9] was “inactive” each time.
Regarding `CN1[C@@H]2CC(OC(=O)[C@H](CO)c3ccccc3)C[C@H]1[C@@H]1O[C@@H]12` (stereo partly specified), the Potency result in [1], in test [2], in test [3], in [4], in test [5] and in test [6] was “inactive” each time. Besides, the Potency result in test [7] was “inactive”.
On to `Cc1ncc([N+](=O)[O-])n1C`, for which the Potency result in test [1], in [2], in test [3], in test [4], in [5] and in test [6] was “inactive” each time. The Potency entry in test [7], in test [8] and in test [9] was “inactive” in each case.
Consider `CN(C)CCOC(c1ccccc1)c1ccccc1`, for which the Potency entry in test [1], in test [2], in [3], in test [4] and in [7] was “inactive” in each case.
As for `Cc1ncc([N+](=O)[O-])n1CCO`, the Potency result in test [1], in [2], in [3], in [4], in [5] and in test [6] was “inactive” throughout. The Potency result in [7], in test [8] and in test [9] was “inactive” in each case.
On to `CC(O)(P(=O)(O)O)P(=O)(O)O`, for which the Potency entry in test [1], in [2], in [3], in test [4] and in test [7] was “inactive” in each case.
As for `O=C1c2c(O)cccc2Cc2cccc(O)c21`, the Potency entry in [1], in test [2], in test [3], in test [4] and in test [7] was “inactive” throughout.
As to `CCOC(N)=O`, the Potency entry in [1], in test [2], in test [3], in [4] and in test [7] was “inactive” each time.
With `COc1ccc2cc(S(=O)(=O)N[C@H](CC(=O)N[C@H](Cc3ccc(CN4[C@H](C)CCC[C@@H]4C)cc3)C(=O)N(C)C(C)C)c3ccc4c(c3)OCO4)ccc2c1`, the Potency in test [1] was 51.6 µM (active); in [3], 23 µM (active); in test [4] it was 25.8 µM (active); in test [5], 41 µM (active); in test [7], 29 µM (active). The Potency result in [2], in test [6] and in test [9] was “inactive” each time.
As for `OC[C@H]1O[C@H](O[C@]2(CCl)O[C@H](CCl)[C@@H](O)[C@@H]2O)[C@H](O)[C@@H](O)[C@H]1Cl`, the Potency entry in test [1], in test [2], in [3], in test [4] and in test [7] was “inactive” each time.
As to `NS(=O)(=O)O`, the Potency entry in [1], in test [2], in test [3], in test [4], in [5] and in test [7] was “inactive” each time.
Regarding `NC1CCCCC1`, the Potency entry in test [1], in test [2], in [3], in [4], in [5] and in test [6] was “inactive” each time. Besides, the Potency entry in test [7] was “inactive”.
`O=C1O[C@H]([C@@H](O)CO)C(O)=C1O`: the Potency entry in [1], in test [2], in [3], in test [4], in test [5] and in test [6] was “inactive” in each case. Also, the Potency entry in test [7] was “inactive”.
For `CN1CCC[C@H]1c1cccnc1`, the Potency entry in test [1], in test [2], in test [3], in test [4], in [5] and in [7] was “inactive” each time.
On to `CN1CCc2cccc3c2[C@H]1Cc1ccc(O)c(O)c1-3`, for which the Potency in [1] is 27.6 µM (active) and 22.8 µM (active) and 26.6 µM (active); in [3], 49.1 µM (active) and 22.8 µM (active); in test [4], 49.1 µM (active) and 22.8 µM (active); in [6], 15.5 µM (active) and 9.09 µM (active) and 15 µM (active); in test [7], 30.9 µM (active) and 22.8 µM (active); in test [8], 30.9 µM (active) and 20.4 µM (active) and 29.8 µM (active). Besides, the Potency entry in test [2], in test [5] and in test [9] was “inactive” throughout.
On to `COc1ccc(C(Cl)=C(c2ccc(OC)cc2)c2ccc(OC)cc2)cc1`, for which the Potency entry in test [1], in test [2], in test [3], in test [4], in [5] and in [6] was “inactive” throughout. Besides, the Potency result in test [7] and in test [9] was “inactive” throughout. The Potency in test [8] was 27.2 µM (active) and 30.6 µM (active) and 23.7 µM (active).
For the molecule `COc1ccc(CN(CCN(C)C)c2ccccn2)cc1`, the Potency result in test [2], in [3], in test [4] and in test [7] was “inactive” throughout.
On to `Cc1ccc(S(=O)(=O)O)cc1`, for which the Potency result in test [1], in [3], in [4] and in [7] was “inactive” in each case.

These data come from PubChem BioAssay (Tox21).
